Each structure is given as a SMILES string. Unmarked numbers belong to inactive results. Inconclusive results are not listed. Calls of active or inactive are those of the source. Unless noted, calls follow the shape of the dose curve; as a rule, active = well fitted curve in the direction sought with a large enough effect in the repeat runs; inconclusive = weak or mixed curves; inactive = no such curve, though single readings can be large; an effect the other way counts as inactive or inconclusive.

Consider 23 molecules from PubChem BioAssay (Tox21).

Assay [1] is described as follows: qHTS assay for small molecules that induce genotoxicity in human embryonic kidney cells expressing luciferase-tagged ATAD5 (AID 651632). Also: nearly all actives have a fitted effect of over 15% in size. The method in brief:
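Luminescence read-out: after 16 hr compound exposure at 37C, ATAD5-luciferase HEK293T cells received Amplite, 30 min RT, then CCD imaging. A rise in signal marks genotoxic stress.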
On the technique in general: qHTS replaces the single test concentration by a dilution series.

Assay [2] in a line: qHTS assay for small molecule agonists of the p53 signaling pathway - cell viability (AID 651633; calls by dose curve; also: nearly all actives have a fitted effect of over 30% in size; also: potency is read from the fitted curve at half-maximal effect;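 as to activity change, negative = cytotoxicity: p53RE-bla HCT reporter cells with a stable beta-lactamase p53 reporter; series mostly up to about 83 µM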). The method in brief:
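p53RE-bla cells, seeded at 4,000 per well and rested 5 h at 37 C/5% CO2, received compounds in DMSO for 16 h at 37 C. CellTiter-Glo was then added, and luminescence was read after 30 min at room temperature to gauge cytotoxicity.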

Assay [3] in a line: qHTS assay for small molecules that induce genotoxicity in human embryonic kidney cells expressing luciferase-tagged ATAD5 - cell viability (AID 651634; calls by dose curve; also: nearly all actives have a fitted effect of over 25% in size). The method in brief:
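HEK293T ATAD5-luc cells, 2,000/well; compound 15.5 hr, 37C/5% CO2; CellTiter-Fluor 30 min, 37C; fluorescence read.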

A short description of assay [4]: qHTS assay for small molecule disruptors of the mitochondrial membrane potential - cell viability (AID 720634; calls by dose curve;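 also: human HepG2 liver cancer cells; series mostly up to about 83 µM; nearly all actives have a fitted effect of over 20% in size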). The method in brief: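 Luminescence from CellTiter-Glo (ATP content) gave viability in HepG2 cells, read in the same wells as the MMP dye assay after 1 hr compound exposure at 37 C.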
The nature of assay [5]: qHTS assay for small molecule disruptors of the mitochondrial membrane potential (AID 720635). Also: potency is read from the fitted curve at half-maximal effect. The method in brief:
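HepG2 cells (2,000/well) attached overnight at 37C, then took compound for 1 hr at 37C, 5% CO2. Mito-MPS dye was added for 30 min; fluorescence was read at 490/535 nm (monomers) and 540/590 nm (aggregates).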

Assay [6] in a line: qHTS assay to test for compound auto fluorescence at 535 nm (green) in HepG2 cells (AID 720675).
Assay [7] can be described thus: qHTS assay to test for compound auto fluorescence at 460 nm (blue) in HEK293 cells (AID 720678). The method in brief:
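After cell attachment (4-5 hr, 37C), compounds were pinned onto HEK293 monolayers in 10% dialyzed FBS medium. The blue channel (405/460 nm) was read following overnight culture. Equivalency was calculated against triamterene.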

Assay [8] can be described thus: qHTS assay to test for compound auto fluorescence at 590 nm (red) in HEK293 cells (AID 720679). The method in brief:
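Plates of HEK293 cells (10% dialyzed FBS) are treated with 23 nL compound or DMSO vehicle after a 4-5 hr attachment period, incubated overnight at 37C, and read for red fluorescence at 540/590nm.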

The nature of assay [9]: qHTS assay for small molecule agonists of the p53 signaling pathway (AID 651631; calls by dose curve; also: nearly all actives have a fitted effect of over 15% in size; also: potency is read from the fitted curve at half-maximal effect). The method in brief: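 We treat p53RE-bla HCT-116 cells with compounds for 16 h at 37 °C, add LiveBLAzer B/G FRET substrate for 2 h at room temperature, and measure fluorescence intensity.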
Assay [10] in a line: qHTS assay to test for compound auto fluorescence at 590 nm (red) in HepG2 cells (AID 720674). The method in brief:
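Rose Bengal sodium served as the red fluorophore standard. HepG2 monolayers (overnight attachment, MEM with 10% FBS) were exposed to test compounds for 1 hr at 37 C and read at Ex 540/Em 590 nm.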
% is scaled to controls: 0 for no effect and ±100 for the full control effect.

As to `NC(=O)Nc1ccc(Cl)cc1`, the Potency entry in assay [1], in [2], in assay [3], in [4], in [5] and in assay [7] was “inactive” each time. Also, the molecule was called inactive in assay [6] and in assay [8].
In the case of `C(=C\c1ccccc1)/CN1CCN(C(c2ccccc2)c2ccccc2)CC1`, the Potency result in assay [9], in [2], in assay [3], in assay [4] and in [5] was “inactive” throughout. In assay [6], the fluorescence, % of fluorescein control was 0.0028% [at 18.6 µM]. Moreover, the fluorescence, % of triamterene in assay [7] was 0.048% [at 18.6 µM]. Moreover, the fluorescence, % of fluorescent control in assay [8] is 0.417% [at 18.6 µM].
With `CCCCCCCCCCOS(=O)(=O)O`, the Potency entry in assay [1], in [2], in [3], in [4] and in assay [7] was “inactive” in each case. The molecule was classed as inactive in [10], in assay [6] and in assay [8].
For `CC(C)CCCCCOC(=O)CCCCC(=O)OCCCCCC(C)C`, the Potency entry in assay [1], in [2], in assay [3], in [4], in assay [5] and in [7] was “inactive” each time. The result in assay [10] and in assay [6] was inactive.
In the case of `O=C(CCC1CCN(Cc2ccccc2)CC1)c1ccc2c(c1)NCCCC2`, the Potency entry in assay [1], in assay [2], in [3], in [4] and in assay [7] was “inactive” throughout. For the same molecule, the result in assay [10], in [6] and in [8] was inactive.
Turning to `CC(C)CCCCCCOC(=O)CCCCC(=O)OCCCCCCC(C)C`, the Potency result in assay [9], in assay [1], in assay [3] and in assay [7] was “inactive” in each case. Also, the molecule was called inactive in assay [10], in assay [6] and in [8].
Regarding `CCn1nc(C)c2c1C(=O)NCC(c1ccc(O)cc1)=N2`, the Potency result in assay [9], in assay [1], in assay [3], in assay [4] and in assay [7] was “inactive” each time. The molecule was called inactive in assay [6] and in assay [8].
With `O=C(O)C(Cc1cc(I)c(O)c(I)c1)c1ccccc1` (centres undefined), the Potency entry in assay [1], in [2], in [3], in [4] and in [5] was “inactive” in each case. The molecule was called inactive in assay [6] and in [8].
`C/C=C/C=C/CCCCCCCO`: the Potency result in assay [9], in [1], in assay [3], in assay [4] and in [7] was “inactive” each time. Further, the molecule was classed as inactive in assay [10], in assay [6] and in assay [8].
With `O=C(C(=O)c1ccccc1)c1ccccc1`, the Potency result in assay [9], in [2], in assay [3], in [4] and in assay [7] was “inactive” throughout. For the same molecule, the outcome in assay [10] and in assay [6] was inactive.
As to `CC[C@H](NC(=O)c1cc(F)ccc1NS(=O)(=O)c1cccc2cccnc12)c1ccccc1`, the Potency entry in assay [1], in assay [2], in assay [3], in assay [4] and in assay [7] was “inactive” throughout. Moreover, the Potency in [5] was 2.05 µM (active). The call in assay [10] and in assay [6] was inactive.
For `CO[C@@]12[C@H](COC(N)=O)C3=C(C(=O)C(C)=C(N)C3=O)N1C[C@@H]1N[C@@H]12`, the Potency is 1.88 µM (active) in assay [9] and 23.7 µM (active) in [2]. Besides, the Potency entry in assay [4], in [5] and in [7] was “inactive” each time. Also, the molecule was called inactive in [6] and in assay [8].
As to `CC(C)(C)C(=O)O`, the Potency result in assay [9], in [1], in assay [3] and in [7] was “inactive” throughout. For the same molecule, the molecule was classed as inactive in assay [10], in [6] and in [8].
Take `C=CCOC(=O)/C=C\C(=O)OCC=C`: the Potency result in assay [1], in [2], in [3], in [4], in [5] and in assay [7] was “inactive” each time. Further, the outcome in assay [10], in assay [6] and in assay [8] was inactive.
`CC(=O)Nc1ccccc1C`: the Potency result in assay [9], in assay [1], in [3], in [5] and in [7] was “inactive” throughout. Moreover, the molecule was classed as inactive in assay [10], in assay [6] and in assay [8].
On to `CC(C)(C)C(=O)C(Oc1ccc(Cl)cc1)n1ccnc1` (centres undefined), for which the Potency entry in [9], in [1], in assay [3], in [4] and in assay [7] was “inactive” throughout. Besides, the molecule was called inactive in assay [10], in assay [6] and in assay [8].
For the molecule `CCOc1cc(N)c(Cl)cc1C(=O)NCC1CN(Cc2ccc(F)cc2)CCO1` (centres undefined), the Potency entry in assay [9], in assay [1], in assay [3], in assay [4] and in assay [7] was “inactive” throughout. Also, the outcome in assay [10], in [6] and in assay [8] was inactive.
In the case of `[O]=[Bi]`, in assay [1], the activation was 1.52% [at 8.08 µM]. In addition, the activity change, negative = cytotoxicity was 9.6% [at 8.08 µM] in assay [2] and 7.5% [at 8.08 µM] in assay [4]. Also, the activity, negative = cytotoxicity in [3] was 17.3% [at 8.08 µM]. The ratio activity, negative = MMP loss in assay [5] is 14.9% [at 8.08 µM]. For the same molecule, in [6], the fluorescence, % of fluorescein control was 0.162% [at 3.72 µM]. For the same molecule, in assay [7], the fluorescence, % of triamterene is -0.117% [at 3.72 µM]. Moreover, the fluorescence, % of fluorescent control in assay [8] is 0.261% [at 3.72 µM].
Consider `COC(=O)CC(=O)C(C)(C)C`, for which the Potency result in [1], in assay [2], in assay [3], in assay [4], in [5] and in assay [7] was “inactive” throughout. Moreover, the molecule was classed as inactive in [10] and in assay [6].
On to `CN1CCN(c2c(F)cc3c(=O)c(C(=O)O)cn4c3c2OCN4C)CC1`, for which the Potency result in assay [9], in [1], in assay [3] and in assay [7] was “inactive” each time. Besides, the molecule was classed as inactive in assay [6] and in assay [8].
With `ON(Cc1ccccc1)Cc1ccccc1`, the Potency result in assay [1], in assay [2], in assay [3], in [4], in assay [5] and in assay [7] was “inactive” each time. The result in assay [10], in assay [6] and in assay [8] was inactive.
On to `OCC1CC=CCC1` (centres undefined), for which the Potency result in [1], in assay [2], in assay [3], in assay [4], in assay [5] and in [7] was “inactive” each time. Also, the molecule was called inactive in assay [10], in assay [6] and in assay [8].
As for `CCCC(=O)O[C@]1(C(=O)COC(=O)CC)CC[C@H]2[C@@H]3CCC4=CC(=O)CC[C@]4(C)[C@H]3[C@@H](O)C[C@@]21C`, the Potency result in assay [1], in assay [2], in assay [3], in [4], in assay [5] and in [7] was “inactive” in each case. In addition, the molecule was called inactive in [6] and in [8].
